Results from PubChem BioAssay (Tox21).
Records with an inconclusive call do not appear. A call without a number means that no potency is given here. A number with no mark means an inactive call. Calls of active or inactive are those of the source. Calls follow the shape of the dose curve; as a rule, active = well fitted activation curve with a large enough effect in the repeat runs; inconclusive = weak or mixed curves; inactive = flat fitted curve, though single readings scatter.

Experiment: A CellTox Green Cytotoxicity Assay to monitor cytotoxicity in HepG2 cells - 16 hour (AID 1224876); also: nearly all actives have a fitted effect of over 45% in size
Settings: CellTox Green fluorescence; series mostly up to 76.8 µM
Text: National Center for Advancing Translational Sciences [NCATS]
NIH Chemical Genomics Center [NCGC]
U.S. Environmental Protection Agency [EPA]
National Institutes of Environmental Health Sciences [NIEHS]
National Toxicology Program [NTP]
Cell-based models are critical for drug discovery. Determining the natural cytotoxic effects resulting from test compounds is an essential research activity. A CellTox Green Cytotoxicity Assay to monitor cytotoxicity in real time of continues cell culture during 40 hours of the compound treatment was used to screen Tox21 10K library compounds in HepG2 cells. CellTox Green Cytotoxicity Assay is a nonlytic, homogeneous, biofluorescent method to measure cytotoxicity in cell culture after experimental manipulation. The assay system uses a proprietary asymmetric cyanine dye that is excluded from viable cells but preferentially stains the dead cell's DNA. […] Viable cells produce no appreciable increases in fluorescence. Therefore, the fluorescence signal produced by the binding interaction with dead cell DNA is proportional to cytotoxicity.
The mixture of HepG2 cell suspension and reagents were dispensed at 600cells/6 ul/well in 1536-well tissue culture treated black solid bottom plates using a Multidrop dispenser. After the assay plates were incubated at a 37 C/5% CO2 incubator for 5 hours, 23 nL of compounds dissolved in DMSO, positive and negative controls was transferred to the assay plate by a pintool work station. The plates were incubated at 37 C for 40 hours. The fluorescence intensity were measured at 0h, 8h, 16h, 24h, 32h and 40h time points using ViewLux plate reader during compound treatment.
Potency is read from the fitted curve at half-maximal effect.

Structure (SMILES)	Potency	cytotoxicity increase
CC(CN(CCN(CC(C)OCCO)CC(C)OCCO)CC(C)OCCO)OCCO (stereo not given)	inactive	–
COC(OC)OC	inactive	–
CC1CCCC(=O)C1=O (stereo not given)	inactive	–
CCOC(=O)c1ccc(NC(=O)CN2CCCCC2)cc1	inactive	–
O=C(C(=O)c1ccco1)c1ccco1	inactive	–
CCCCCCCCCCCC(=O)OCC(O)CO (stereo not given)	inactive	–
CNc1c2c(nn1C)CCCC2	inactive	–
C1=CCC2CC=CC2C1 (stereo not given)	inactive	–
CCC(=O)OCc1ccc(OC)cc1	inactive	–
COc1ccc(N)c([N+](=O)[O-])c1	inactive	–
CCCCCCCC(=O)Oc1c(Br)cc(C#N)cc1Br	inactive	–
O=C1OC(=O)c2c(Br)c(Br)c(Br)c(Br)c21	inactive	–
CC(C)(C)S	inactive	–
CN=C(N)NC(=O)Nc1c(C)cccc1C	inactive	–
CCc1ccc(C)cc1	inactive	–
CCN(CC)CCOC(=O)C(c1ccccc1)c1ccccc1	inactive	–
C=C(C)C(=O)OCCC(F)(F)C(F)(F)C(F)(F)C(F)(F)C(F)(F)C(F)(F)F	inactive	–
FC(F)(F)C(F)(F)C(F)(F)C(F)(F)CCI	inactive	–
CCC(CO)(CO)CO	inactive	–
CC/C=C\C/C=C\C/C=C\CCCCCCCC(=O)OCC	inactive	–

Structure (SMILES)	Potency	cytotoxicity increase
COc1ccc(C)cc1	inactive	–
CCCCCCCCCCCCCCCCCC(=O)OCC(CC)CCCC (stereo not given)	inactive	–
CCCCCC	inactive	–
CCCCCCCC/C=C/C(=O)O	inactive	–
COC(=O)Nc1nc2ccc(C(=O)C3CC3)cc2[nH]1	inactive	–
CC(C)C1CCC(C(=O)N[C@H](Cc2ccccc2)C(=O)O)CC1 (stereo not given in full)	inactive	–
O=S(=O)(O)CO	inactive	–
CC(C)c1ccc(C(=O)N=C(N)N)cc1S(C)(=O)=O	inactive	–
CCN(CC)C(=O)/C(C#N)=C/c1cc(O)c(O)c([N+](=O)[O-])c1	inactive	–
O=C1NC(=O)c2cccc3cccc1c23	inactive	–
CCN(Cc1cccc(S(=O)(=O)O)c1)c1ccc(C(=C2C=CC(=[N+](CC)Cc3cccc(S(=O)(=O)O)c3)C=C2)c2ccccc2S(=O)(=O)[O-])cc1	inactive	–
Cc1ccccc1S(N)(=O)=O	inactive	–
[Cl][Nd]([Cl])[Cl]	inactive	–
COC(=O)C1=C(C)NC(C)=C(C(=O)OC(C)(C)CN(C)CCC(c2ccccc2)c2ccccc2)C1c1cccc([N+](=O)[O-])c1 (stereo not given)	inactive	–
CCC(Cl)CC(Cl)C(Cl)C(Cl)C(Cl)C(C)Cl (stereo not given)	–	7.76% [at 15.8 µM]
CCCc1nc2c(C)cc(-c3nc4ccccc4n3C)cc2n1Cc1ccc(-c2ccccc2C(=O)O)cc1	inactive	–
CCC(C)(C)C(=O)O	inactive	–
COc1ccc(C(=O)NCc2ccc(OCCN(C)C)cc2)cc1OC	inactive	–
O=C(/C=C/c1ccc([N+](=O)[O-])cc1)c1ccccc1	21.9 µM (active)	–
O=C(O)c1ccc(O)cc1O	inactive	–
